# Rows were chosen to be rich in hits. Some 2.4% of all compounds tested hit in one or more screens of this group.
# Tb PGK inh – inhibitors of T. brucei phosphoglycerate kinase | AID 602233 | PGK/GAPDH coupled, Kinase-Glo luminescence, 60 min | hit rate 0.043% among 380,000 | P07378 | Potency, µM (top dose mostly 57.5 µM), for inactives: top-dose activity change, negative = inhibition, actives largely listed as inhibitors; also: % is scaled to controls: 0 for no effect and ±100 for the full control effect; nearly all actives have a fitted effect of over 60% in size
#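 Recombinant glycosomal PGK reaction used 1,3-bisphosphoglycerate generated in-well by GAPDH (100nM final) in 100mM TEA pH 7.6, 5mM MgCl2, 0.01% Tween-20. After 60 minutes at room temperature, ATP was read by Kinase-Glo Plus luminescence end-point.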
# POLK inh – inhibitors of human DNA polymerase kappa | Q9UBT6 | purified Pol kappa, fluorescent DNA synthesis assay, 10 min | Potency, µM (doses to about 107 µM), for the others: top-dose activity, negative = inhibition, usual class: inhibitors | hit rate 0.53% among 400,000 | AID 588579; also: % is scaled to controls: 0 for no effect and ±100 for the full control effect
#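 Here, compound and 10 nM enzyme are combined for 15 min at room temperature; adding 50 nM substrate (final) starts DNA synthesis, tracked by fluorescence at 0 and 10 min against buffer-only wells.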
# POLH inh – blocks human DNA polymerase eta activity. Q9Y253. recombinant Pol eta, fluorescent DNA replication assay. Potency, µM (doses to about 114 µM), without a hit: at the top dose activity change, negative = inhibition, hits mostly inhibitors. hit rate 1.2% among 390,000. AID 588591; also: % is scaled to controls: 0 for no effect and ±100 for the full control effect
#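 Pol eta (10 nM) was preincubated with compounds for 15 min at room temperature, after which fluorescent replication substrate (50 nM final) was added to start the reaction. Fluorescence was read kinetically at 0 and 10 min.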
# POLI inh – DNA polymerase iota (human) inhibition | Q9UNA4 | Pol iota fluorescent replication assay, 10 min | Potency, µM (series often up to 115 µM), without a hit: at the top dose activity, negative = inhibition, hits mostly inhibitors | hit rate 1% among 390,000
#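 Pol iota at 10 nM preincubated 15 min with compounds at room temperature; reaction started with fluorescent substrate, 50 nM final. Fluorescence read kinetically at 0 and 10 min; buffer-only wells as negative control.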
# Pol beta inh – inhibitors of human DNA polymerase beta. Pol beta primer extension/strand displacement, fluorescence kinetic. Potency, µM (highest dose often 114 µM), inactives show at the highest dose activity change, negative = inhibition, most hits filed as inhibitors. hit rate 1.3% among 340,000. AID 485314; also: % is scaled to controls: 0 for no effect and ±100 for the full control effect
#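 Curves were derived by four-parameter Hill fits of normalized qHTS data. The kinetic fluorescent primer-extension read was taken at 0 and 10 min after 50 nM substrate, following a 15 min room-temperature preincubation of 10 nM enzyme with compounds.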
# FEN1 inh – human FEN1 inhibition; P39748; Recombinant FEN1 flap cleavage, fluorescence, 15 min; Potency, µM (doses to about 114 µM), without a hit: top-dose activity change, negative = inhibition, hits mostly inhibitors; hit rate 0.35% among 390,000; AID 588795; also: % is scaled to controls: 0 for no effect and ±100 for the full control effect; nearly all actives have a fitted effect of over 65% in size
# Target sequence (P39748 whole entry, looked up): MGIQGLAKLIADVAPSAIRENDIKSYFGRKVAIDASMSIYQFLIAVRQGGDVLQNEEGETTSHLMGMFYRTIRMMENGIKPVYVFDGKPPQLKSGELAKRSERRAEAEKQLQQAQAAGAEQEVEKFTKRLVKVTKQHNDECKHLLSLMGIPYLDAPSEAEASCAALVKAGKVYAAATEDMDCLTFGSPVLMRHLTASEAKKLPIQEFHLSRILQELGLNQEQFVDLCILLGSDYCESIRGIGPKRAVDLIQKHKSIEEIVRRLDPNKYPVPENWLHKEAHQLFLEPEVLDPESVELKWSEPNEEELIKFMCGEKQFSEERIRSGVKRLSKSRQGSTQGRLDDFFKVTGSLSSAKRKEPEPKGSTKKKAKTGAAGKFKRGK
#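 Concentration–response screening of FEN1 (10 nM): 15 min compound preincubation at room temperature, reaction started with 50 nM substrate and read at 0 and 15 min. Corrected, normalized data were fitted by a four-parameter Hill equation.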
# PGK validate – blocks T. brucei phosphoglycerate kinase; shares compounds with POLK inh; TbPGK coupled GAPDH assay, Kinase-Glo luminescence; hit rate 79% among 500; Potency, µM (highest dose often 57.5 µM), for the others: at the highest dose activity change, negative = inhibition, actives largely listed as inhibitors; also: % is scaled to controls: 0 for no effect and ±100 for the full control effect; nearly all actives have a fitted effect of over 65% in size
# Pol iota confirm – Inhibitors of human DNA polymerase iota, confirmation | Pol iota primer extension, TAMRA/BHQ fluorescence | shares compounds with POLK inh | Potency, µM, hits mostly inhibitors | hit rate 77% among 1,500
# An asterisk follows results filed as active; i = inactive; ? = inconclusive; . = not tested or not shown; ! = a repeat was not active; [ ] = remark or other dose. Calls follow the shape of the dose curve; as a rule, active = well fitted curve in the direction sought with a large enough effect; inconclusive = small, poorly fitted or top-dose-only effect, or another doubt; inactive = no such curve, though single readings can be large; an effect the other way counts as inactive or inconclusive. Potency is read from the fitted curve at half-maximal effect.
SMILES,Tb PGK inh,POLK inh,POLH inh,POLI inh,Pol beta inh,FEN1 inh,Pol iota confirm,others
CCOC(=O)C1=C(N)n2c(s/c(=C\c3ccco3)c2=O)=C(C(=O)OC(C)C)C1c1ccco1 (stereo unspecified),-10%,-26%,0%,?,?,-10%,.,
O=C1c2ccccc2C(=O)N1Cc1ccco1,1%,-7%,-3%,22%,7%,-9%,.,
Cc1oc2ccc(O)c(CN3CCCCCC3)c2c1C(=O)Nc1cccc(C(F)(F)F)c1,-2%,-1%,-16%,4%,7%,-24%,.,
CCOc1ccc(/C=C2/SC(=S)N(CCC(=O)Nc3ccc(C(=O)O)cc3)C2=O)cc1,?,-11%,8.9µM*,?,-9%,-33%,21*,
Clc1ncc(C#Cc2ccccc2)c2ncncc12,.,-3%,.,?,.,-10%,.,
CCOc1ccc(C=NNc2ccc(S(=O)(=O)Nc3ccccc3C(=O)O)cc2[N+](=O)[O-])cc1OC,?,?,?,?,.,79µM*,.,PGK validate=8.2µM*
Cc1cccc(CNC(=O)CN2CC(C)Sc3ccccc32)c1 (stereo unspecified),-5%,-12%[60.1 µM],-15%,7%,0%,4%,.,
CN(C)c1ccc(/C=C/c2ccc3c4ccccc4ccc3[n+]2-c2ccccc2)cc1,?,45µM*!,22µM*,20µM*,11µM*,8.9µM*,.,PGK validate=29µM*
Nc1c(/C=C2/C=CC(=O)C(O)=C2)c(=O)nc2sc(CC(=O)N3CCCCC3)nn12,?,?,-10%,?,?,-2%,.,PGK validate=1.6µM*
CCc1ccc(C(=O)c2cn(CC(=O)Nc3ccc(C)c(C)c3)c3ccccc3c2=O)cc1,10%,-19%,-11%,17%,3%,10%,.,
Cc1ccc(CNC(=O)c2nnn(CC(=O)Nc3cc(C)cc(C)c3)c2N)cc1,-3%,?,?,40µM*,?,-20%,34*,
CCCCN(c1ccccc1)S(=O)(=O)c1cc2c3c(c1)C(C)C(=O)N3CCC2 (stereo unspecified),3%,-11%[60.1 µM],-1%,7%,3%,5%,.,
Cc1ccc(-c2cc(C3C4C=CCC(C)C4C(=O)N3Cc3ccccc3)ccc2F)cc1 (stereo unspecified),.,-45%,.,?,.,-26%,.,
O=C(O)CCCCN1C(=O)/C(=C\c2ccc(OCc3ccccc3)c(OCc3ccccc3)c2)SC1=S,-5%,?,20µM*,?,45µM*,0%,42*,
CCc1cc(/C=C/c2ccnc3ccccc23)ccc1N(C)C,.,-9%,.,30%,.,?,.,
CCOC(=O)c1cc(-c2ccc(OC)cc2)nn1-c1ccccc1C(=O)O,?,-13%,-3%,-27%,3.2µM*,17%,.,PGK validate=?
Cc1ccc(NC2=C/C(=N/S(=O)(=O)c3cccs3)c3ccccc3C2=O)cc1C,9%,-19%,-9%,14%,47%,0%,.,
COc1ccc(C(=O)O/N=C(\C)c2ccccc2)cc1,22µM*,-11%,-1%,-6%,14%,-8%,.,PGK validate=8.2µM*
O=C(COc1ccccc1)NCC(c1cccs1)S(=O)(=O)c1ccc(Cl)cc1 (stereo unspecified),?,-9%[60.1 µM],-13%,-4%,18µM*,4%,.,PGK validate=?
COc1ccc(N2CCN(C(=O)c3cccn3-c3nnc(N4CCCC4)s3)CC2)cc1,11%,-3%,-3%,10%,-10%,16%,.,
COc1cc(/C=C/C(=O)O)cc(S(=O)(=O)Nc2ccccc2Cl)c1OC,i,-9%,-10%,2%,34%,-3%,.,

# High-throughput results: PubChem, National Center for Advancing Translational Sciences (NCATS)
